Assay outcomes (PubChem)
Compounds with a hit are over-represented: about 18% of the library has one in this group of screens.
IL1B secr inh: qHTS for Inhibitors of Inflammasome Signaling: IL-1-beta AlphaLISA Primary Screen; THP-1 LPS/ATP IL-1B secretion, AlphaLISA, 16 h; active compounds read low; activity change, % at 57.5 µM; 4.7% of 360,000 active; in the data active = activity change below about -50%; inconclusive = mostly about -30% to -49%
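THP-1 cells pretreated 1 hr with compounds (up to 57.5 uM final), then stimulated with LPS (250 ng/mL final) plus ATP (1.25 mM final); secreted IL-1B measured by AlphaLISA after 16 hr, decreased signal indicating inhibition.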
TDP1 cell noCPT: qHTS for Inhibitors of human tyrosyl-DNA phosphodiesterase 1 (TDP1): qHTS in cells in absence of CPT; AID 686978, 2013; Potency, µM (doses to about 46.2 µM), hits mostly inhibitors; 15% of 420,000 active; DT40 Tdp1-/- hTDP1 cells, no CPT, ATP luminescence, 48 h; also: nearly all actives have a fitted effect of over 55% in size
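A cellular qHTS used chicken DT40 cells lacking endogenous Tdp1 but carrying stably transfected human TDP1. Compounds were applied without camptothecin, and cell growth kinetics were judged by ATP-dependent luminescence after ≥48 hr.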
DT40 TDP1 CPT: qHTS for Inhibitors of human tyrosyl-DNA phosphodiesterase 1 (TDP1): qHTS in cells in presence of CPT. 12% of 420,000 active. chicken DT40 Tdp1-/-;hTDP1 cells + 20 nM CPT, ATP luminescence, 48 h. Potency, µM (highest dose often 46.2 µM), usual class: inhibitors; also: nearly all actives have a fitted effect of over 55% in size
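Chicken DT40 Tdp1-/- cells stably complemented with human TDP1 were seeded at 400 cells/well in medium containing 20 nM camptothecin, exposed to pin-transferred compounds, and grown at 37 °C for at least 48 hr. Viability was read as ATP luminescence.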
HepG2 viability: qHTS for Inhibitors of TGF-b: Cytotox Counterscreen; 0.76% of 410,000 active; HepG2 CAGA-GFP viability, ATP luminescence, 18 h; Potency, µM (top dose mostly 46.1 µM), actives largely listed as cytotoxic
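HepG2 CAGA-GFP cells (1000/well, DMEM with 1% FBS) received compound, then TGF-beta at 500 pg/mL final, and were incubated 18 hours at 37 degrees C. Viability was read by CellTiter-Glo luminescence. Media-only wells were set as complete cell-killing and DMSO as no toxicity.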
TGFb SMAD3 inh: qHTS for Inhibitors of TGF-b; HepG2 CAGA-GFP TGF-b/SMAD3 reporter, GFP fluorescence, 18 h; TGF-beta stimulated, 500 pg/mL final; Potency, µM (titrated, usually from 46.1 µM), most hits filed as inhibitors; 1.2% of 410,000 active; also: nearly all actives have a fitted effect of over 65% in size
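Cell-based qHTS in HEPG2 carrying a CAGA-GFP Smad reporter; compounds added before 500 pg/mL final TGF-beta, 18 h incubation at 37 degrees C, GFP fluorescence quantified per cell by imaging cytometry.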
TDP1 block: qHTS Assay for Inhibitors of Tyrosyl-DNA Phosphodiesterase (TDP1). Tyrosyl-DNA phosphodiesterase 1 (Homo sapiens), Q9NUW8. recombinant TDP1, AlphaScreen DNA substrate cleavage. Potency, µM (titrated, usually from 130 µM), actives largely listed as inhibitors. 0.28% of 350,000 active; also: nearly all actives have a fitted effect of over 40% in size
Target sequence (Q9NUW8 whole entry, looked up): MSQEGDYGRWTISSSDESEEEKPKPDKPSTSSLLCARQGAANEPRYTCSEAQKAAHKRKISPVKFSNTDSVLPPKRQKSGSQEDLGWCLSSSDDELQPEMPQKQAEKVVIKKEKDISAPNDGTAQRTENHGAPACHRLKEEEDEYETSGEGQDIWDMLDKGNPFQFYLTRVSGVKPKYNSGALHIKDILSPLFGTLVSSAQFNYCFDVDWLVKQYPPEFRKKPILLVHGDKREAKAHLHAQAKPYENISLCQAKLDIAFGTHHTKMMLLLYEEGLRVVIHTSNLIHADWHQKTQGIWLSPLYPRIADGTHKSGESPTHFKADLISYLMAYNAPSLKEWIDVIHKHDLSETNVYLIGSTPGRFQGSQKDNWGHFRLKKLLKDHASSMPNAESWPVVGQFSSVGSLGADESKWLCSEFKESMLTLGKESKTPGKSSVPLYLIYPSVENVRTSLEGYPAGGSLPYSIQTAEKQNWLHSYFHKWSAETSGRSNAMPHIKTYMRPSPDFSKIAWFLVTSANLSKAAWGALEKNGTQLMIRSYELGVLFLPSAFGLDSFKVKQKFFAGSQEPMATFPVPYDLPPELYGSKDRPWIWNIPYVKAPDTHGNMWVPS
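Here, a 5' biotin and 3' phosphotyrosine-FITC DNA oligonucleotide reports Tdp1 activity: intact substrate bridges AlphaScreen beads, while cleavage leaves a 3' phosphate and drops signal. All incubations at room temperature.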
Of the large screens only hits and unclear results are named; the others gave an inactive call. Unless noted, calls follow the shape of the dose curve; as a rule, active = well fitted curve in the direction sought with a large enough effect; inconclusive = small, poorly fitted or top-dose-only effect, or another doubt; inactive = no such curve, though single readings can be large; an effect the other way counts as inactive or inconclusive.

CC1CCN(C(c2nnnn2CCc2ccccc2)C(C)C)CC1 (configuration not stated)	TDP1 cell noCPT 18µM, DT40 TDP1 CPT inconclusive
COc1ccc(-c2nc(N3CCCCCC3)sc2C(=O)c2ccccc2)cc1	TDP1 cell noCPT 23µM, DT40 TDP1 CPT inconclusive, TGFb SMAD3 inh inconclusive
CC(C)(C)NC(=O)C(c1ccc(-c2ccccc2)cc1)N(C[C@H]1CC[C@@H]([C@@H]2CC[C@H](CO)O2)O1)C(=O)c1ccc(-c2ccccc2)cc1 (some centres not stated)	IL1B secr inh -55, TDP1 cell noCPT 15µM, DT40 TDP1 CPT inconclusive, TGFb SMAD3 inh inconclusive
O=S(=O)(c1ccc(Cl)nc1)N1CCC(Cc2ccccc2)CC1	none
Clc1ccc(CN2C3=NCCCN3c3ccccc32)cc1	TDP1 cell noCPT 21µM, DT40 TDP1 CPT 26µM
COc1ccccc1N1CCN(C(=O)c2cnn(C(C)(C)C)c2C2CCN(C(=O)OC(C)(C)C)CC2)CC1	DT40 TDP1 CPT 16µM (no result: IL1B secr inh)
COC(=O)c1c(C)cccc1C1CN=NC12Cc1ccccc1C2=O (configuration not stated)	IL1B secr inh -90, TDP1 cell noCPT inconclusive, DT40 TDP1 CPT 15µM (no result: TDP1 block)
COc1ccccc1CNC(=O)C[C@@H]1C[C@H]2c3cc(NC(=O)c4ccc5c(c4)OCO5)ccc3O[C@H]2[C@@H](CO)O1	TDP1 cell noCPT inconclusive, DT40 TDP1 CPT inconclusive (no result: TDP1 block)
Nc1ccc(C(=O)Nc2cccc(N)c2)cc1	none
CCOc1cc(C(=O)N2CCCN(C)CC2)cc(OCC)c1OCC	none (no result: TDP1 block)
CCC(=O)N1CCc2cc(Br)cc(S(=O)(=O)NCCc3cccc(C)c3)c21	TDP1 cell noCPT 23.1µM, DT40 TDP1 CPT 16.4µM, TGFb SMAD3 inh 11.2µM (no result: IL1B secr inh)
COc1cccc(Cn2c3ccc(NC(=O)Cc4cc(OC)ccc4OC)cc3c(=O)n2C)c1	IL1B secr inh -78, TDP1 cell noCPT 21µM, DT40 TDP1 CPT 12µM (no result: TDP1 block)
CCOC(=O)c1c(NC(=O)c2cc3n(n2)C(C(F)(F)F)CC(c2ccccc2)N3)sc(C)c1C (configuration not stated)	TDP1 cell noCPT 15µM, DT40 TDP1 CPT inconclusive, TGFb SMAD3 inh inconclusive
Cc1c(N=C2SC(CC(=O)Nc3ccccc3)C(=O)N2CCN2CCOCC2)c(=O)n(-c2ccccc2)n1C (configuration not stated)	none
NC(=O)c1ccc[n+](Cc2cccc3ccccc23)c1	none
CN(C(=O)COC(=O)C12CC3CC(CC(Cl)(C3)C1)C2)C1(C#N)CCCCC1	DT40 TDP1 CPT inconclusive
CCN(CC)S(=O)(=O)c1ccc(N=NC2=C(O)CC(C)(C)CC2=O)cc1	IL1B secr inh -55, TDP1 cell noCPT inconclusive, DT40 TDP1 CPT inconclusive
O=C(COC(=O)c1ccccc1Cc1ccccc1)Nc1ccc(SC(F)F)cc1	IL1B secr inh -93, TDP1 cell noCPT inconclusive, DT40 TDP1 CPT inconclusive, TGFb SMAD3 inh inconclusive
COCCN(Cc1cccs1)S(=O)(=O)c1cc(-c2cc(C)no2)ccc1C	TDP1 cell noCPT 20.6µM, DT40 TDP1 CPT inconclusive (no result: IL1B secr inh)
CC(=O)Oc1ccc(N(C(C)=O)S(=O)(=O)c2ccc3ccccc3c2)cc1	IL1B secr inh inconclusive, TDP1 cell noCPT 20.6µM, DT40 TDP1 CPT inconclusive (no result: TDP1 block)
Cc1cc(C)n2[nH]c(=O)cc2n1	none (no result: TDP1 block)
Cc1cccc(NC(=S)NNc2cccc(Cl)c2)c1	TDP1 cell noCPT 18µM, DT40 TDP1 CPT 16µM, TGFb SMAD3 inh inconclusive
CCCCCCCC#Cc1ccccc1/C=N/S(=O)C(C)(C)C (configuration not stated)	none (no result: IL1B secr inh, TDP1 cell noCPT, DT40 TDP1 CPT, HepG2 viability, TGFb SMAD3 inh)
COc1ccc(N2CCN(CC(=O)Nc3ccccc3C(=O)NC(C)c3ccccc3)CC2)cc1 (configuration not stated)	TDP1 cell noCPT 21µM, DT40 TDP1 CPT inconclusive (no result: TDP1 block)
CCCCCCN1CC(O)=C(c2ccccc2)C1=N	none
CCN(CC)C(=O)Cn1c(=O)cc(C)c2c(C)nn(C)c21	none (no result: IL1B secr inh)
O=S(=O)(NCC1CCCO1)c1ccccc1F (configuration not stated)	none
C/C(=N\O)c1ccn(S(=O)(=O)c2ccc(Cl)cc2)c1	TDP1 cell noCPT 25.9µM, DT40 TDP1 CPT inconclusive
COc1cccc(/C=N/Nc2ccnc(=O)[nH]2)c1O	TDP1 cell noCPT 0.0651µM, DT40 TDP1 CPT 0.0231µM (no result: TDP1 block)
CCOc1ccccc1C1CC(=O)NC(C)=C1C(=O)OCc1ccc(C)cc1 (configuration not stated)	TDP1 cell noCPT 16µM, DT40 TDP1 CPT inconclusive, TGFb SMAD3 inh inconclusive (no result: IL1B secr inh)
CC(C)Sc1nc2ccccc2c(=O)[nH]1	IL1B secr inh inconclusive
Cc1c(Cl)cccc1NC(=O)CSc1nc(=O)n(Cc2ccncc2)c2c1CCC2	none (no result: IL1B secr inh)
CCc1cc(=O)n2[nH]c(C)c(-c3ccc(OC)cc3)c2n1	none
O=C(NCCCN1CCCC1=O)C1CCN(S(=O)(=O)c2ccc(Cl)cc2)CC1	none
CC(C)(C)c1ccc(C(=O)NCCC(=O)Nc2ccc3c(c2)OCCO3)cc1	none
